Laboratory results taken from PubChem BioAssay.
The source made the active and inactive calls.

Legend:
[1] = test system: Human papillomavirus type 1a protein E7 (residues 44-93); experiment: small molecules binding HPV E7 44-93 – biochemical, small-molecule microarray, residues 44-93, 635 nm fluorescence, primary screen (AID 1108); conditions: fluorescence 635 nm, higher = more signal;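 note: E7 fragment applied at 1 µg/mL in TBST for 1 h at 4 C; score combines spot fluorescence with its signal to noise ratio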
[2] = hepatitis C replication reporter changes, two-sided – Huh7 cells, luciferase reporter, HCV replication inhibitor project, primary screen (AID 1109); conditions: Huh7 HCV replicon luciferase reporter, 48 h; higher = more signal;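 note: huh7 hepatoma cells harbouring a luciferase neomycin HCV replicon reporter; luciferase luminescence as measure of HCV replicon replication; test concentration not given here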
[3] = target: Left-right determination factor 2 (Homo sapiens) (UniProt O00292); experiment: small molecules binding LEFTY2 protein – biochemical, small-molecule microarray, 635 nm fluorescence scan, primary screen (AID 1110); conditions: higher = more signal
Sequence of Left-right determination factor 2 (Homo sapiens) (O00292 whole entry, looked up): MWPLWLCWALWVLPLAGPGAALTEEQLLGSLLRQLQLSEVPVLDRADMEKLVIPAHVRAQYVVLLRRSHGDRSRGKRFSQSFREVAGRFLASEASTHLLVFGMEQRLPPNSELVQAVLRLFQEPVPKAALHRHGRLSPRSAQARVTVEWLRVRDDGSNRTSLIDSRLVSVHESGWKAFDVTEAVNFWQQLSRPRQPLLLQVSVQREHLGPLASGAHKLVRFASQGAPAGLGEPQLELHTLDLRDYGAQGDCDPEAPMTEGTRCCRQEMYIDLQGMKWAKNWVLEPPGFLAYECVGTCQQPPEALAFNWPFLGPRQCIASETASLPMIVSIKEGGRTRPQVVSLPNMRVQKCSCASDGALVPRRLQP

[4] = target: Calmodulin-1 (Homo sapiens) (UniProt P0DP23); experiment: small molecules binding calmodulin-1 with EGTA – biochemical, small-molecule microarray, Cy5-labelled CALM1, profiling panel (AID 1111); conditions: Cy5-CALM1 binding fluorescence, higher = more signal;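 note: labelled calmodulin applied in Tris saline Tween buffer holding calcium plus EGTA and DTT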
[5] = target: Calmodulin-1 (Homo sapiens) (UniProt P0DP23); experiment: small molecules binding Ca-loaded calmodulin-1 – biochemical, small-molecule microarray, Cy5-labelled CALM1, plus calcium, artefact control for SMM control-protein annotation, profiling panel (AID 1112); conditions: Cy5-CALM1 binding fluorescence, higher = more signal;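 note: score merges spot fluorescence with signal to noise from triplicate slides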
[6] = probe aWnt5a binding to arrayed compounds – biochemical, biotinylated probe, 635/667 nm fluorescence, primary screen (AID 1113); conditions: small-molecule microarray, higher = more signal;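 note: score merges 667 nm fluorescence intensity with signal-to-noise per printed feature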
[7] = probe aShh binding to arrayed compounds – biochemical, biotinylated probe, 635/667 nm fluorescence, primary screen (AID 1114); conditions: small-molecule microarray, higher = more signal;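 note: probe is biotin-labelled aShh protein from a stem cell growth factor screen; measures binding of labelled protein to compounds printed on the slide; score merges feature fluorescence at 667 nm with signal-to-noise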
[8] = probe aNog binding to arrayed compounds – biochemical, biotinylated probe, 635/667 nm fluorescence, primary screen (AID 1115); conditions: small-molecule microarray, higher = more signal;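 note: probe is biotinylated aNog protein used at 0.15 µg/mL for 1 h at 4 C; z-score combines 667 nm fluorescence of each spot with its signal to noise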
[9] = target: Torsin-1A-interacting protein 1 (Homo sapiens) (UniProt Q5JTV8); experiment: compound microarray binding of lysate hLAP1 – cell lysate, small-molecule microarray, COS7 lysate, 635/667 nm fluorescence, primary screen (AID 1116); conditions: 635 nm fluorescence, higher = more signal
Sequence of Torsin-1A-interacting protein 1 (Homo sapiens) (Q5JTV8 whole entry, looked up): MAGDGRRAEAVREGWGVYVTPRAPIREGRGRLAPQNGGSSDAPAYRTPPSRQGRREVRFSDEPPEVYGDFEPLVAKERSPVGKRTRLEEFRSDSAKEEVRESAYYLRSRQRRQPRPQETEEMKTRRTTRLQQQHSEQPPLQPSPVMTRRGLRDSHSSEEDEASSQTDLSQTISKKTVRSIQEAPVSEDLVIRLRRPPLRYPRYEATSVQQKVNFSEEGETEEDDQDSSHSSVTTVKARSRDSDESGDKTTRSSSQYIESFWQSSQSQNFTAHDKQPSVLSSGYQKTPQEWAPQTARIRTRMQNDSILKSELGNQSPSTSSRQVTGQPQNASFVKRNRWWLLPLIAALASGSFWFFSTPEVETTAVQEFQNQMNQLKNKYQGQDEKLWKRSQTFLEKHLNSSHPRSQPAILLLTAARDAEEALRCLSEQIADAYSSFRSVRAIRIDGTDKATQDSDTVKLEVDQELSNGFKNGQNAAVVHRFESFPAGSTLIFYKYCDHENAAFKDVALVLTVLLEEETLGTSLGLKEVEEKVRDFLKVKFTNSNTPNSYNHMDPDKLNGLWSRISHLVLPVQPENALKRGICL

[10] = target: Alpha-bungarotoxin (Bungarus multicinctus) (UniProt P60615); experiment: compounds binding labelled alpha-BTX control protein – biochemical, small-molecule microarray, Alexa647 label, 635/667 nm fluorescence, artefact control for SMM control protein annotation, profiling panel (AID 1117); conditions: alpha-BTX-A647 binding fluorescence, higher = more signal
Sequence of Alpha-bungarotoxin (Bungarus multicinctus) (P60615 whole entry, looked up): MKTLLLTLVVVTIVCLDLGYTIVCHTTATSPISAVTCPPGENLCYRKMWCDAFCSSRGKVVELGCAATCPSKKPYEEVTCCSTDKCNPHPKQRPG

Albumin (Bos taurus) = Albumin (Bos taurus) (UniProt P02769); experiment: compounds binding labelled BSA control protein – biochemical, small-molecule microarray, Alexa647 label, 635/667 nm fluorescence, artefact control for SMM control protein annotation, profiling panel (AID 1118); conditions: BSA-A647 binding, fluorescence 635 nm, higher = more signal;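 note: score merges 667 nm emission intensity and signal-to-noise per printed compound spot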
Sequence of Albumin (Bos taurus) (P02769 whole entry, looked up): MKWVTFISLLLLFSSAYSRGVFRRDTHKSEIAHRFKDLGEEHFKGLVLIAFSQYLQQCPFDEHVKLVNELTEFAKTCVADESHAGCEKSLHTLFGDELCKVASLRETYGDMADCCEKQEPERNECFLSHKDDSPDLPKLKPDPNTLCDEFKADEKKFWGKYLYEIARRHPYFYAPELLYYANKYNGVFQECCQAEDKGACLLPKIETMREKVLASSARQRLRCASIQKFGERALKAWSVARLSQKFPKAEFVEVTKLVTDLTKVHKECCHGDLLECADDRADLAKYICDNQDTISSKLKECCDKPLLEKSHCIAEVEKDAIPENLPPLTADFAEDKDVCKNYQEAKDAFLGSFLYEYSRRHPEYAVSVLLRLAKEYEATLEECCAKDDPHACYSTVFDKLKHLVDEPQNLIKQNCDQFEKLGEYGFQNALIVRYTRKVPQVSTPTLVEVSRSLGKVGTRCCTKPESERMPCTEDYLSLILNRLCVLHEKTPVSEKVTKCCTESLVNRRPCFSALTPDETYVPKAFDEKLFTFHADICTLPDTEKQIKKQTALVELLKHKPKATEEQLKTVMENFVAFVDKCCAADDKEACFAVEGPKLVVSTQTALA

[11] = probe aXIP binding to arrayed compounds – biochemical, NeuroSMM set, 635/667 nm fluorescence, primary screen (AID 1119); conditions: small-molecule microarray, higher = more signal, called active from +8 up or from −8 down;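 note: probe is the protein aXip251-270 applied at 1 µg/mL to compound-printed slides; binding of probe to printed compounds measured as 667 nm fluorescence plus signal to noise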
[12] = probe aNOTCH3 binding on compound microarray – biochemical, small-molecule microarray, 635/667 nm fluorescence, primary screen (AID 1120); conditions: higher = more signal;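 note: probe is a biotin-tagged antibody raised against NOTCH3 rather than NOTCH3 protein; score merges spot fluorescence near 667 nm with spot signal to noise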
[13] = probe aNOTCH2 binding on compound microarray – biochemical, small-molecule microarray, 635/667 nm fluorescence, primary screen (AID 1121); conditions: higher = more signal;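 note: score merges feature fluorescence read at 667 nm with its signal to noise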
[14] = target: Carbonic anhydrase 2 (Homo sapiens) (UniProt P00918); experiment: compounds binding carbonic anhydrase 2 – biochemical, small-molecule microarray, Alexa647-labelled CAII, profiling panel (AID 1122); conditions: CAII-A647 binding fluorescence, higher = more signal
[15] = COS7 lysate on small-molecule microarray, probe aHis, 635 nm (AID 1123); conditions: COS7 cell lysate, fluorescence, higher = more signal;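 note: z-score combines 667nm fluorescence intensity with signal-to-noise per printed compound spot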
[16] = probe aLAP1 signal on lysate-treated microarray – cell lysate, small-molecule microarray, COS7 lysate, primary screen (AID 1124); conditions: probe aLAP1, fluorescence, higher = more signal;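 note: lysate comes from COS7 cells expressing LAP1 and is applied at 0.3 µg/mL; score merges spot fluorescence near 667 nm with signal-to-noise over triplicate slides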
Sam68 (KHDRBS1) = experiment: compounds binding KHDRBS1 protein – biochemical, small-molecule microarray, 635 nm fluorescence, primary screen (AID 1125); conditions: higher = more signal;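 note: score merges 667 nm channel intensity with signal to noise over triplicate slides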
[17] = test system: Chordin-like protein 2 (CHRDL2); experiment: compounds binding chordin-like 2 – biochemical, small-molecule microarray, 635 nm fluorescence, primary screen (AID 1126); conditions: fluorescence 635 nm, higher = more signal;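 note: printed compound slides probed with Chrdl2 protein at 4 µg/mL for 1 h at 4 C; score merges 667 nm emission intensity with signal to noise over three replicate slides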
[18] = target: Concanavalin-A (Canavalia ensiformis) (UniProt P02866); experiment: compounds binding concanavalin A lectin – biochemical, small-molecule microarray, Alexa647 label, 635 nm, artefact control for SMM control protein annotation, primary screen (AID 1127); conditions: ConA-A647 binding fluorescence, higher = more signal;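 note: z combines 667 nm emission intensity with signal-to-noise across three replicate slides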
Sequence of Concanavalin-A (Canavalia ensiformis) (P02866 whole entry, looked up): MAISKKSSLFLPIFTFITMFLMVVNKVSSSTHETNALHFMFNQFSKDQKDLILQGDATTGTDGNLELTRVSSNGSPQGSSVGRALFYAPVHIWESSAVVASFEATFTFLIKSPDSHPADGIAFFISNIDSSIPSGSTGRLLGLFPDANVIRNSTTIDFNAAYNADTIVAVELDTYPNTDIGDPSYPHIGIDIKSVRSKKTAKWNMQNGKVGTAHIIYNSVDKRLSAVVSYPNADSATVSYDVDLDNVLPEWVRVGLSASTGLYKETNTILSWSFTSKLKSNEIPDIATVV

| Structure (SMILES) | composite z-score [1] | z-score [2] | composite z-score [3] | composite z-score [4] | composite z-score [5] | composite z-score [6] | composite z-score [7] | composite z-score [8] | composite z-score [9] | composite z-score [10] | composite z-score (Albumin (Bos taurus)) | composite Z-score [11] | composite z-score [12] | composite z-score [13] | composite z-score [14] | composite z-score [15] | composite z-score [16] | composite z-score (Sam68 (KHDRBS1)) | composite z-score [17] | composite z-score [18] |
| --- | --- | --- | --- | --- | --- | --- | --- | --- | --- | --- | --- | --- | --- | --- | --- | --- | --- | --- | --- | --- |
| COCCOC(=O)N1C(=O)[C@@]2(c3cc(C#CCCO)ccc31)[C@H](C(N)=O)[C@H]1C(=O)O[C@H](c3ccccc3)[C@H](c3ccccc3)N1[C@@H]2c1ccc(OCCO)cc1 | 1.28 | -1.14 | 0.957 | 1.1 | -0.351 | -0.0303 | 0.0253 | -0.371 | 1.46 | 0.787 | 0.489 | 0.206 (inactive) | 0.12 | 0.0248 | 0.354 | 2.21 | 0.667 | 1.29 | 0.618 | 1.15 |
| CCOC(=O)C=Cc1cc(F)ccc1O | 0.261 | -1.36 | -0.251 | -0.297 | -0.352 | -0.0462 | 0.0469 | -0.181 | -0.207 | 0.0531 | -0.0584 | -0.276 (inactive) | -0.0324 | -0.0995 | 0.384 | 0.149 | 0.0926 | 0.161 | 0.133 | 0.126 |
| C=CCC(OC(C)=O)[C@@H]1[C@@H](N(Cc2ccc(-c3cccc(C(F)(F)F)c3)o2)C(=O)c2cccc3ccccc23)c2cc(OCCCO)ccc2N1C(=O)Cc1ccc(OC)cc1 (stereo not given in full) | 0.328 | -0.72 | -0.391 | -0.534 | -0.738 | -0.208 | 0.167 | -0.083 | 0.0368 | -0.0191 | 0.311 | -0.0798 (inactive) | -0.027 | -0.151 | 0.149 | 0.428 | 0.0827 | -0.323 | 0.0616 | -0.422 |
| C=C[C@@H](OC)[C@H](OC(=O)Nc1ccc(OC)cc1)c1ccc(OC)c(O)c1 | -0.546 | 0.15 | -1.86 | -0.56 | -0.194 | -0.154 | -0.367 | -0.45 | -0.386 | -0.382 | -0.787 | 0.43 (inactive) | -0.246 | -0.203 | 0.415 | 1.36 | 0.0218 | -0.853 | -0.96 | -0.613 |
| CC(C)CNC(=O)[C@@]1(C)c2ccccc2C(=O)N(Cc2cc(C(F)(F)F)cc(C(F)(F)F)c2)[C@H]1c1ccc(CO)cc1 | 0.267 | -0.447 | -0.557 | -0.438 | 0.507 | -0.175 | -0.291 | -0.318 | 0.0492 | -0.0153 | 0.184 | 0.635 (inactive) | -0.242 | -0.111 | 0.72 | 0.79 | -0.205 | 0.108 | -0.307 | 0.0758 |
| CC(C)CNC(=O)[C@@H]1c2ccccc2C(=O)N(C2CCCCC2)[C@H]1c1ccc(CO)cc1 | 0.0857 | -0.48 | -0.276 | 0.54 | 1.09 | -0.124 | -0.153 | 0.313 | 0.875 | -0.624 | -0.183 | 1.32 (inactive) | -0.159 | -0.118 | 0.694 | 2.44 | -0.264 | 0.369 | -0.718 | -0.0374 |
| CCCNC(=O)[C@@]1(Sc2ccc(C)cc2)CC(=O)N(C2CCCCC2)[C@@H]1c1ccc(CO)cc1I | 0.0411 | -2.45 | -0.153 | 1.42 | 0.86 | -0.0242 | 0.768 | 0.757 | 0.982 | 0.231 | 0.207 | 0.73 (inactive) | -0.147 | -0.132 | 0.439 | 1.47 | 0.207 | 0.65 | -0.501 | 0.298 |
| CC(C)(C)OC(=O)CC[C@]1(C(=O)N2CCCCC2)COC(c2ccc(OCCCO)cc2)=N1 | 1.45 | -0.523 | 0.393 | 1.4 | -0.257 | 0.0775 | 0.385 | -0.614 | 1.36 | 0.302 | 0.939 | 1.28 (inactive) | 0.286 | 0.0341 | 0.862 | 2.68 | 1.05 | 1.14 | -0.538 | 1.11 |
| Cc1ccc(N2C(=O)c3ccccc3[C@](C)(C(=O)NCc3ccccc3)[C@@H]2c2ccc(CO)cc2)nc1 | -0.192 | 0.478 | -0.0146 | -0.416 | -0.497 | 0.0079 | -0.0837 | -0.108 | 0.263 | -0.3 | -0.377 | -0.446 (inactive) | 0.0311 | 0.0611 | 0.764 | 0.688 | 0.656 | -0.316 | 0.408 | 0.0943 |
| Cc1cccc([C@H]2C[C@H]3C(I)=C[C@@H]2C(=O)[C@]32CO2)c1 | -0.998 | -1.94 | 0.0047 | -0.542 | -0.271 | -0.141 | -0.345 | -0.0381 | -0.0258 | 0.132 | -0.883 | 0.694 (inactive) | -0.199 | -0.112 | 0.0705 | -0.55 | 0.466 | -0.5 | 0.645 | -0.478 |
| COCCOC(=O)N1C(=O)[C@@]2(c3cc(C#CCNC(N)=O)ccc31)[C@H](c1ccc(OCCO)cc1)N1[C@H](c3ccccc3)[C@H](c3ccccc3)OC(=O)[C@H]1[C@@H]2C(N)=O | 1.33 | -0.106 | 0.437 | 0.741 | 0.585 | -0.089 | 0.225 | 0.54 | 0.803 | 0.667 | 0.319 | 0.658 (inactive) | 0.116 | -0.01 | 0.264 | 1.13 | 0.439 | 1.13 | 0.457 | 1.08 |
